Compound activity (PubChem BioAssay)
Hits are enriched below; roughly 2.8% of the tested compounds scored in any of these assays.
RGS4 inh = Inhibitors of Regulator of G Protein Signaling (RGS) 4: qHTS; Transcreener GDP fluorescence polarization, RGS4-accelerated GTP hydrolysis; Regulator of G-protein signaling 4 (Homo sapiens), P49798; actives 0.039% (n = 390,000); AID 504845, 2011; Potency, µM (top dose mostly 114 µM), for inactives: top-dose activity change, negative = inhibition, hits mostly inhibitors; active means well fitted inhibition curve with a large enough effect; inconclusive means small, poorly fitted or top-dose-only effect; inactive means no such curve, though single readings can be large or run the other way; further: potency means the concentration at half of the fitted maximal effect; on the % scale 0 is the no-effect control and ±100 the full control effect; nearly all actives have a fitted effect of over 75% in size
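MLSMR compounds (23 nl, pin-transferred) preincubated 10 min at room temperature with a 500nM (2x) first reagent, then RGS4 at 900nM (2x) plus Transcreener GDP mix added; fluorescence polarization (620/688 nm) read before and after 90 min at 30 °C.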
pAkt inh = HTS Assay for Inhibitors of Akt Phophorylation: Primary Screen; Neuro2A IGF-stimulated pAkt S473 HTRF, 20 min; stronger effect = lower value; AID 651550, 2012; actives 0.32% (n = 360,000); activity change, % for hits at 50 µM; in the data active means activity change below about -80%; inconclusive means mostly about -51% to -80%; further: on the % scale 0 is the no-effect control and ±100 the full control effect
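Neuro2A cells in DMEM with 0.5% FBS, overnight at 37 deg C, given compound at single 50 µM final, then IGF (6 nM final) for 20 min at 37 deg C. Lysed; phospho-Akt Ser473 by HTRF after 24 h, 665/615 ratio.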
DRD3 antagonist = qHTS of D3 Dopamine Receptor Antagonist: qHTS | D3R cells, DiscoveRx beta-arrestin luminescence, antagonist mode; stronger effect = lower value | max response, negative = inhibition, % | actives 2.5% (n = 360,000); in the data active means max response below about -50%; inconclusive means no clear call, values can overlap the other calls; further: on the % scale 0 is the no-effect control and ±100 the full control effect
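Cells plated overnight at 1500 cells/well, then exposed to library compounds with dopamine controls for 90 minutes at 37 degrees C. DiscoveRx reagent added for 30–60 minutes at room temperature; luminescence read, quantitative HTS format.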
D3 ag = qHTS of D3 Dopamine Receptor Agonist: qHTS; D3R DiscoveRx beta-arrestin cells, luminescence, 90 min; max activation, %; D(3) dopamine receptor (Homo sapiens), P35462; actives 0.58% (n = 410,000); AID 652048, 2013; in the data active means max activation above about 30%; further: 0% is about no effect
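Cells at 1500/well, incubated overnight, then treated with pinned compounds (dopamine as control) for 90 min at 37 degrees C. DiscoveRx reagent added for 30 - 60 minutes at room temperature; luminescence read.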
PI4K2A block = qHTS for small molecular inhibitors of PI4K2A. activity change, negative = inhibition, % at 76.9 µM. AID 1346378, 2018. purified PI4K2A, ADP-Glo luminescence, 1 h; stronger effect = lower value. actives 0.13% (n = 420,000). Phosphatidylinositol 4-kinase type 2-alpha (Homo sapiens), Q9BTU6; in the data active means activity change below about -50%; inconclusive means mostly about -30% to -49%;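 further: -100% = wells without enzyme as full effect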
Target sequence (Q9BTU6 whole entry, looked up): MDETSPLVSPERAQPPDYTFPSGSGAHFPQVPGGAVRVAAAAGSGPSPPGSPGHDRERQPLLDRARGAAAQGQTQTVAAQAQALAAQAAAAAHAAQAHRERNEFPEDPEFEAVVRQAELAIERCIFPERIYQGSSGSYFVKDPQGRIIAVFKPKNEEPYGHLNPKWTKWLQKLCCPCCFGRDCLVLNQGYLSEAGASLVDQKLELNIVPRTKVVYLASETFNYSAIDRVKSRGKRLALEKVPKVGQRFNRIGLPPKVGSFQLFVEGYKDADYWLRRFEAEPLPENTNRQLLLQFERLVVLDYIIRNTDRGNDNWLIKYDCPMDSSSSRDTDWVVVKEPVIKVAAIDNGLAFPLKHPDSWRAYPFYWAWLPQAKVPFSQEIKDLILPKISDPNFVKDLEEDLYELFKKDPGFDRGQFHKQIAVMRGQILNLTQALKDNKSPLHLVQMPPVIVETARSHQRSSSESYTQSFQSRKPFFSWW
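ADP-Glo luminescence measured ADP generated by PI4K2A enzyme (4 ug/mL before mixing) with 1.2 mM PI substrate (pre-mix) and 300 microM ATP (pre-mix). Tris pH7.5 buffer with MgCl2, Triton X-100; 1 h reaction at ambient temperature.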
LDHA inh = qHTS assay for inhibitors of human lactate dehydrogenase; purified LDHA, NADH/diaphorase-resazurin fluorescence; stronger effect = lower value; L-lactate dehydrogenase A chain (Homo sapiens), P00338; actives 0.15% (n = 480,000); activity change, % (values are at about 110 or 230 µM); in the data active means activity change below about -30%; inconclusive means mostly about -25% to -30%;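 further: plate controls were DMSO wells for no effect and wells without enzyme for full effect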
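Remaining NADH was detected by diaphorase (0.133 mg/mL) converting 37 µM resazurin to fluorescent resorufin, read at 0 and 20 minutes. The preceding 5-minute room-temperature reaction used 2 nM LDHA, 0.2 mM sodium pyruvate and 0.06 mM NADH at pH 7.4.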
* marks the source's active call; other numbers are inactive results; [ ] = remark or other dose.

For O/N=C/c1ccc(OCc2ccc(Cl)cc2)cc1 the results were LDHA inh 6.
Cc1cccc(OCC(O)CN2CCN(c3ccccn3)CC2)c1C (centres undefined) was read as RGS4 inh -4%, pAkt inh inactive, DRD3 antagonist -21, D3 ag 68*, PI4K2A block 2 and LDHA inh -2.
CCOC(=O)c1c(C)n(C)c2ccc(OCC(O)CN(CC)CC)cc12 (centres undefined) was read as RGS4 inh -24%, pAkt inh inactive, DRD3 antagonist -54*, D3 ag -9, PI4K2A block -1 and LDHA inh -1.
`CC(C)N1C(=O)S/C(=C\c2cc(Br)ccc2OCc2ccc(C(=O)O)cc2)C1=O` gave LDHA inh -6.
For COc1ccc2nc(Cl)cc(Cl)c2c1 the results were RGS4 inh 19%, pAkt inh inactive, DRD3 antagonist 2, D3 ag 11, PI4K2A block 1 and LDHA inh -5.
`O=C(CNCc1ccccc1Cl)Nc1ccccc1N1CCCCC1` gave RGS4 inh -7%, pAkt inh inactive, DRD3 antagonist -60*, D3 ag -24, PI4K2A block -3 and LDHA inh -17.
O=c1c2c3c(sc2n(CCN2CCCC2)c(=O)n1Cc1ccco1)CCCCC3 was read as RGS4 inh -7%, pAkt inh inactive, DRD3 antagonist -64*, D3 ag -10, PI4K2A block -5 and LDHA inh 3.
Screening Cc1cc(C)nc(NNc2ccc([N+](=O)[O-])cc2)n1 returned LDHA inh 32.
N#Cc1nc(COc2ccc(Br)cc2)oc1NCc1cccnc1 was read as LDHA inh 5.
Screening OC(COCc1ccccc1)CN1CCN(c2ccccc2)CC1 (centres undefined) returned RGS4 inh -17%, pAkt inh inactive, DRD3 antagonist inconclusive, D3 ag 11, PI4K2A block -10 and LDHA inh -3.
For N/C(=N\OC(=O)c1ccccc1)c1ccccn1 the results were RGS4 inh -4%, pAkt inh inactive, DRD3 antagonist 6, D3 ag 19, PI4K2A block -67* and LDHA inh -3.
`Cc1nc(N2CCOCC2)c2cc(-c3ccccc3)sc2n1` gave RGS4 inh -25%, pAkt inh inactive, DRD3 antagonist -57*, D3 ag -10, PI4K2A block 11 and LDHA inh -3.
For Nc1nccnc1C(=O)NCc1ccc(N2CCCCC2)nc1 the results were LDHA inh -2.
Screening COc1ccc(OCCN2CCC(C(=O)NC(c3ccccn3)c3ccccc3OC)CC2)cc1 (centres undefined) returned pAkt inh inactive, DRD3 antagonist -5, D3 ag 22, PI4K2A block -4 and LDHA inh -2.
For Cc1cccc(CS(=O)(=O)c2ncc(Cl)c(C(=O)Nc3c(C)cccc3C)n2)c1 the results were RGS4 inh inconclusive, pAkt inh inactive, DRD3 antagonist -100*, D3 ag -24, PI4K2A block -5 and LDHA inh 2.
For O=C(Nc1cc(Br)c(O)c(Br)c1)c1cccc(NC(=O)c2ccco2)c1 the results were RGS4 inh -8%, pAkt inh inactive, DRD3 antagonist 13, D3 ag 1, PI4K2A block -10 and LDHA inh -6.
`NC(=O)[C@H](Cc1cc2ccccc2s1)NC(=O)[C@@H]1CC2(CC(c3cccc(NC(=O)[C@@H]4CCC(=O)N4)c3)=NO2)CN1C(=O)/C=C/c1c(F)cccc1Cl` (some centres undefined) gave RGS4 inh inconclusive, pAkt inh inactive, DRD3 antagonist 9, D3 ag 34*, PI4K2A block -3 and LDHA inh -2.
Cc1cccc(Nc2nc(N)c([N+](=O)[O-])c(N3CCCC(C)C3)n2)c1 (centres undefined) was read as RGS4 inh 10%, pAkt inh inactive, DRD3 antagonist 6, D3 ag 4, PI4K2A block -3 and LDHA inh 1.
For CC(=O)Nc1nc(N2C(=O)c3ccccc3C2=O)n(-c2ccccc2)n1 the results were RGS4 inh 7%, pAkt inh inactive, DRD3 antagonist -63*, D3 ag -1, PI4K2A block -2 and LDHA inh 11.
Nc1nc(CN2CCN(c3cccc(Cl)c3)CC2)nc(N2CCCc3ccccc32)n1 was read as RGS4 inh 3%, pAkt inh inactive, DRD3 antagonist -77*, D3 ag 16, PI4K2A block -4 and LDHA inh 4.
Screening COc1ccc(-c2coc3cc(OCC(=O)NCc4cccc(Cl)c4)ccc3c2=O)cc1OC returned LDHA inh -3.
`CCCOc1ccc(NC(=O)COc2ccccc2OC)c2cccnc12` gave LDHA inh 7.
`O=c1c2cc(NC(=S)NCCCN3CCC(Cc4ccccc4)CC3)ccc2nc2n1CCCCC2` gave RGS4 inh -12%, pAkt inh inactive, DRD3 antagonist -94*, D3 ag -17, PI4K2A block 15 and LDHA inh -1.
CCN(CC)c1ccc2nc3ccc(N)cc3[n+](-c3ccccc3)c2c1 was read as RGS4 inh inconclusive, pAkt inh inactive, DRD3 antagonist -56*, D3 ag -10, PI4K2A block inconclusive and LDHA inh 22.
Cn1c(SCC(=O)NCCC2=CCCCC2)nnc1C(F)(F)F was read as pAkt inh inactive, DRD3 antagonist -70*, D3 ag -5, PI4K2A block -2 and LDHA inh -8.
Screening COc1ccc(CCNc2ccc(C(CC(N)=O)NC(=O)c3ccc(Br)cc3)cc2[N+](=O)[O-])cc1 (centres undefined) returned RGS4 inh 1%, pAkt inh inactive, DRD3 antagonist -68*, D3 ag -24, PI4K2A block -6 and LDHA inh -16.
`CC(C)Oc1cc(F)ccc1-c1cc(C(=O)NCC2CCCCC2)[nH]n1` gave pAkt inh inactive, DRD3 antagonist -83*, D3 ag -11, PI4K2A block -1 and LDHA inh 2.
